Where “and” joins values, the source holds several entries; their conditions need not be identical. Identical values can stand only once. About 2,200 (0.85%) of roughly 260,000 compounds were called active. The sample holds actives, similar compounds and a random draw of the others, so the mix is not that of the screen. A number with no mark means an inactive call.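 Rule for the calls: active = compounds whose cAMP rise, as percent of the full-agonist control response, exceeds 60; inactive = the rest.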

In this assay the target is Prostaglandin E2 receptor EP2 subtype (Homo sapiens) (UniProt P43116). Kind of assay: modulation of human EP2 prostaglandin signaling – cell-based, HTRF cAMP, PGE2 stimulation, primary screen (AID 940).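 Note: rat C6 glioma line stably carrying human EP2 under a CMV promoter; the protocol text gives 20 µM as final concentration; 100% = response of wells given 1 µM PGE2.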 The following applies: EP2-expressing cells, cAMP HTRF FRET, PGE2 co-stimulation; at 25 µM; active compounds read high.
Chain of Prostaglandin E2 receptor EP2 subtype (Homo sapiens) (P43116 whole entry, looked up): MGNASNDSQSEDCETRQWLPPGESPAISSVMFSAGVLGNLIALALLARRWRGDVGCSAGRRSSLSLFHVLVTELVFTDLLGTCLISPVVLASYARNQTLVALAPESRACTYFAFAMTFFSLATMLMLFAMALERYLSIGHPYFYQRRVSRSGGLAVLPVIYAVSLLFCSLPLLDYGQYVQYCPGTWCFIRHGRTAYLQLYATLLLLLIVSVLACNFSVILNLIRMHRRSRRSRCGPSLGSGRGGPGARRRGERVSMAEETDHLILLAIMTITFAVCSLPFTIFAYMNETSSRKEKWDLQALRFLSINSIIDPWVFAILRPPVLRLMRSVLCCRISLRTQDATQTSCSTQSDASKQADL
As to `COc1cc(/C=C/C(=O)N2c3ccccc3Sc3ccc(C(F)(F)F)cc32)cc(OC)c1OC`, the induction is 4.97%. `CCOC(=O)c1sc2nc(C)nc(SCC(N)=O)c2c1C`: the induction was 9.11%. With `Cc1cccc(Cn2c(SCCO)nc3c2c(=O)n(C)c(=O)n3C)c1`, the induction is 25.1%. Take `Fc1ccc(N2N=C(c3cccs3)CC2c2ccco2)c(F)c1` (configuration not stated): the induction was 63.6% (active). Regarding `CCN(CC)C(=O)CSc1nc2ccccc2c(=O)n1-c1ccccc1`, the induction was -15.6%. For `Cc1ccccc1C(=O)Nc1ccccc1Sc1ccccc1` the value was 73.8% (active); for `CCOC(=O)CNC(=O)CSc1nnnn1-c1cc(C)ccc1C`, -4.73%; for `CCOC(=O)C(C)NC(=O)c1cc2ccc(F)cc2[nH]1` (configuration not stated), -92.7%. For `Cc1cc(C)c2[nH]c(=O)c(CN(Cc3ccco3)C(c3nnnn3C3CCCCC3)C(C)C)cc2c1` (configuration not stated) the value was 25.3%; for `C=CCNC(=O)CSc1nc(-c2ccc(OC)cc2)cc(C(F)(F)F)n1`, -95.2%; for `COC(=O)c1ccc(S(=O)(=O)NCc2ccccc2)n1C`, 70.4% (active). As for `CCc1nc(C)ccc1OCC(=O)N(CC)CC`, the figure is 8.52%. As to `CCC(C)NC(=O)CSc1nc2cc3c(cc2cc1C#N)OCCO3` (configuration not stated), the induction was 33.9%. For `CCCc1cc(-c2n[nH]c(=S)n2CC)c2ccccc2n1`, the induction was 20.9%. As for `COc1ccc(-c2csc(N3N=C(C)CC3=O)n2)cc1`, the figure is -82.9%; as for `Cn1c(=O)c2c(nc(N3CCN(c4ccccc4)CC3)n2CCC#N)n(C)c1=O`, -28.3%.

On to `O=C(NCc1ccco1)c1cc2sccc2n1Cc1ccc(F)cc1`, for which the induction was 41.1%. For `CCCNc1ncnc2sc(C)c(C)c12` the value was 17.6%. As for `Cc1cccc2cc(CN(Cc3cccs3)Cc3nnnn3C3CCCCC3)c(=O)[nH]c12`, the figure is 70.9% (active); as for `Cc1cccc(-n2c(C)c3c(C)nnc(C)c3c2C)c1`, -24.2%.

In the case of `Cc1nc2ccccc2c(C)c1C(=O)c1ccc(F)cc1`, the induction was 11.7%.

For the compound `C#CCSc1nnc(-c2sc3ccccc3c2Cl)o1`, the induction is 40.2%. Take `O=C(CCn1c(SCC(=O)c2ccccc2)nc2ccccc2c1=O)NCc1ccc(F)cc1`: the induction was 11.2%.

For `CCOc1ccc(NC(=O)CSc2ncnc3c2sc2ccccc23)cc1`, the induction is 78.8% (active). Consider `O=C(CS(=O)(=O)c1cn(Cc2cccc(F)c2)c2ccccc12)N1CCCCC1`, for which the induction was -10.4%.

`COc1ccc(S(=O)(=O)NCc2ccc3c(c2)OCO3)c(Cl)c1Cl`: the induction is -0.88%.

As to `Cc1occc1-c1nn(C2CCN(S(=O)(=O)N(C)C)CC2)c(=O)o1`, the induction is -53%. For `Cc1ccc(C(=O)OC2CCCN(C)C2)cc1` (configuration not stated), the induction was 11.9% and -29.7%. In the case of `COc1cc(C2NC(=O)NC(C)=C2C(=O)Nc2ccc(C)cc2C)ccc1O` (configuration not stated), the induction is 5.85%. As for `CC(C)CCSc1ncnc2c1oc1nc3c(cc12)COC(C)(C)C3`, the figure is 29.9%.

Take `Cc1ccc(C(=O)c2c(NC(=O)c3ccccc3)sc(C)c2C)cc1`: the induction is 8.95%. For `COC(=O)CSc1nnc(CSc2nc(C)cc(C)n2)n1-c1ccc(C)cc1` the value was -20.7%; for `O=C(COC(=O)c1ccccc1)Nc1ccccc1Sc1ccccc1`, 68.5% (active); for `Cc1cc(=O)n2c3c(cccc13)CCC2`, 1.93%.

In the case of `Cn1nnc2cc(NC(=O)Nc3ccc(F)cc3)ccc21`, the induction was -20.8%. Consider `O=C(c1cccs1)N1CCCC(c2nc(-c3ccc(F)cc3)no2)C1` (configuration not stated), for which the induction was -45.6%. Regarding `N#Cc1c(-c2ccc(F)cc2)cc(C2CC2)nc1SCC(=O)c1cccs1`, the induction was 63% (active). In the case of `CCc1ccccc1NC(=O)/C(=C/c1ccccc1)c1ccccc1`, the induction was 65.2% (active).

As for `Cc1ccc(C(=O)c2c(NC(=O)c3ccncc3)sc3c2CCCC3)cc1`, the induction is 68.7% (active). On to `CC(=O)c1ccc2c(ccc3ccccc32)c1`, for which the induction is -39.4%. For `Cc1cc(-c2cnc(C)nc2C2CCN(C(=O)Cc3ccc(C)s3)CC2)on1` the value was -15.1%; for `CCn1c(COc2ccc(Br)cc2)nnc1SCC(=O)NCc1ccccc1`, 19.8%; for `CCC(c1nnnn1C1CCCC1)N(Cc1cccs1)Cc1cc2ccc(C)c(C)c2[nH]c1=O` (configuration not stated), 49%. Turning to `Cc1ccc2cc(CN(Cc3ccccc3)C(c3nnnn3C3CCCCC3)C(C)C)c(=O)[nH]c2c1C` (configuration not stated), the induction was 45.6%. As for `Cc1sc2ncnc(Sc3nc4ccccc4s3)c2c1C`, the figure is 17.8%; as for `CC(C)NC(=S)NN=C1CCCCCCCCCCC1`, 68.3% (active); as for `CCn1c(SCC(=O)Nc2cc(Cl)ccc2Cl)nc2sc(C)c(C)c2c1=O`, 8.59%. `CC(C)NC(=S)N1CCN(C(c2ccccc2)c2ccccc2)CC1`: the induction is 21.2%. As for `Cc1cc2ccccc2nc1SCC(=O)Nc1ccccc1F`, the figure is 39.1%.

`COC(=O)[C@H]1CCc2ccccc2N1C(=O)c1ccccc1F`: the induction was 8.05%. As for `CC(C)(C)NC(=O)C(=O)NN=C1CCCCCCC1`, the figure is 27.3%. As for `CCCC(=O)Nc1ccc(Cl)c(NC(=O)c2ccc(Br)o2)c1`, the induction was 6.2%. Consider `COc1ccccc1-c1ocnc1C(=O)Nc1ccc(N2CCC(C)CC2)c(C(N)=O)c1`, for which the induction is -7.54%.

Take `CC(=O)c1ccc2c(c1)c1ccccc1n2CC(C)C`: the induction was 66.9% (active). For the compound `COc1ccc2[nH]c(=O)c(CN(CCCO)C(=S)NCCCN(C)C)cc2c1`, the induction is -11.3%. As to `CN(C)Cc1ccc(F)cc1Sc1cc(Cl)ccc1Cl`, the induction was 75.3% (active). Turning to `CCOC(=O)C1=C(c2ccccc2)NC(=S)NC1c1ccc(Cl)cc1` (configuration not stated), the induction is 47.1%. As for `COC(=O)Cn1cnc2sc(C(=O)OC)c(C)c2c1=O`, the induction was -5.66%.

On to `COC(=O)c1c(NC(=O)C(C)C)sc(C(=O)Nc2cc(C)ccc2C)c1C`, for which the induction was 62% (active). For `CC(=O)NCC(O)c1ccc([N+](=O)[O-])cc1` (configuration not stated) the value was 1.39%; for `Cc1ccccc1OCCCC(=O)Nc1nnc(C2CCCCC2)s1`, -40.5%. As to `NNC(=O)COc1ccc(C2SCCS2)cc1`, the induction is -9.97%.

The values above are taken from PubChem BioAssay AID940 (Emory University Molecular Libraries Screening Center, 2007).
